This is a sample that favours compounds with a hit; in the whole collection about 3.8% have one here.
ATXN2 expr inh = inhibitors of ATXN2 expression; HEK-293 ATXN2-luciferase reporter, luminescence, 24 h; Potency, µM (highest dose often 57 µM), actives largely listed as inhibitors; 360,000 tested, 0.72% active; further: nearly all actives have a fitted effect of over 55% in size
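qHTS (up to 57 uM final) was run with 24 h compound exposure of reporter cells at 37 °C. Each well was multiplexed: SteadyGlo luminescence measured ATXN2-luciferase expression after a fluorogenic Gly-Phe-AFC viability readout (25 uM final).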
HepG2 viability = kills HepG2 cells in TGF-b inhibitor counter-screen; HepG2 CAGA-GFP viability, ATP luminescence, 18 h; Potency, µM (top dose mostly 46.1 µM), most hits filed as cytotoxic; 410,000 tested, 0.76% active
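CellTiter-Glo luminescence gave cytotoxicity after 18 hours at 37 degrees C. The cells were HepG2 CAGA-GFP in 1% FBS DMEM, stimulated with 500 pg/mL TGF-beta after compound addition. %Activity was normalised to no-cell wells (complete cell-killing) and DMSO (no toxicity), and curves were fitted and classified.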
TGFb inhibitor = TGF-b pathway inhibition; HepG2 CAGA-GFP TGF-b/SMAD3 reporter, GFP fluorescence, 18 h; TGF-beta stimulated, 500 pg/mL final; Potency, µM (doses to about 46.1 µM), actives largely listed as inhibitors; 410,000 tested, 1.2% active; further: nearly all actives have a fitted effect of over 65% in size
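TGF-beta reporter screen: HEPG2 CAGA-GFP, 1% FBS, 500 pg/mL TGF-beta final, 18 h; per-cell GFP summed per well; curves fitted and categorized by class.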
HT1080 IDH1KD tx = kills HT-1080 cells with IDH1 knockdown | HT-1080 IDH1 knockdown viability, ATP luminescence, 48 h | Potency, µM (titrated, usually from 46.1 µM), most hits filed as cytotoxic | 360,000 tested, 2% active
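Luminescent ATP read-out (CellTiter-Glo, 10 min at room temperature) after 48 h compound exposure at 37 °C gave viability of IDH1-knockdown HT-1080 cells. Activity was normalised to DMSO and cell-free wells, then fitted as concentration-response curves.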
ATXN viability = reduces viability in counter-screen for ATXN expression inhibitors | 400,000 tested, 0.49% active | S2 cells (HEK-293 line with an ATXN2-luciferase reporter) viability, CellTiter-Fluor protease fluorescence, 24 h | Potency, µM (doses to about 56.7 µM), most hits filed as cytotoxic; further: nearly all actives have a fitted effect of over 40% in size
HT1080NT lethal = kills 2HG-producing HT-1080-NT fibrosarcoma cells | HT-1080-NT fibrosarcoma viability, CellTiter-Glo ATP luminescence, 48 h | Potency, µM (top dose mostly 46.1 µM), hits mostly cytotoxic | 360,000 tested, 1.6% active;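 further: NT is the 2HG producing partner of a matched IDH1 knockdown line; nearly all actives have a fitted effect of over 55% in size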
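Toxicity toward the 2HG-producing NT line was scored as %Activity, normalised to DMSO and no-cell wells, from CellTiter-Glo luminescence after 48 hours' treatment.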
Numbers stand for hits; ! = a repeat was not active. The call rests on the fitted dose curve; in most records, active means well fitted curve in the direction sought with a large enough effect; inconclusive means small, poorly fitted or top-dose-only effect, or another doubt; inactive means no such curve, though single readings can be large; an effect the other way counts as inactive or inconclusive.

For CCOc1ncccc1C(=O)NCc1ccc(OC)cc1 the results were ATXN2 expr inh inactive, HepG2 viability inactive, TGFb inhibitor inactive, HT1080 IDH1KD tx 8.9µM, ATXN viability inactive and HT1080NT lethal inconclusive.
For Cc1ccccc1-c1cccc(CN2CCc3nnc(C(C)NC(=O)c4cccnc4)n3CC2)c1 (stereo not drawn) the results were ATXN viability inactive.
COc1cccc(C(C)(O)c2nc(-c3csc4ccccc34)cs2)c1 (stereo not drawn) was read as ATXN2 expr inh inactive, HepG2 viability inactive, TGFb inhibitor 18µM, HT1080 IDH1KD tx inconclusive, ATXN viability inactive and HT1080NT lethal 21µM.
COc1cc(-c2nc3cnccn3c2Nc2ccc(C(C)C)cc2)ccc1O was read as ATXN2 expr inh inconclusive, HepG2 viability 11.2µM!, TGFb inhibitor 11.2µM, HT1080 IDH1KD tx inconclusive, ATXN viability inconclusive and HT1080NT lethal inconclusive.
`Oc1ccc(C[C@@H](CN2CCCC2CN2C(=S)NC[C@@H]2Cc2ccccc2)N2C[C@H](Cc3ccccc3)N(CC3CCCCC3)C2=S)cc1` (stereo partly drawn) gave ATXN2 expr inh inactive, HT1080 IDH1KD tx inactive, ATXN viability inactive and HT1080NT lethal inactive.
Screening Ic1ccc(/C=C2\C=Cc3ccccc32)cc1 returned HepG2 viability inactive and TGFb inhibitor inactive.
Cc1cc(Sc2nnc(N)s2)c2ccccc2n1 was read as ATXN2 expr inh inconclusive, HepG2 viability inactive, TGFb inhibitor 7.1µM, HT1080 IDH1KD tx inconclusive, ATXN viability 25µM and HT1080NT lethal inconclusive.
Cc1cccc(N=N/C(=C\O)C(=O)c2ccc(Br)cc2)c1 was read as ATXN2 expr inh inactive, HepG2 viability inactive, TGFb inhibitor 10µM, HT1080 IDH1KD tx inconclusive and HT1080NT lethal inconclusive.
For COc1ccc(C(=O)CSc2nc(SC)ns2)cc1OC the results were ATXN2 expr inh inactive, HepG2 viability inactive, TGFb inhibitor inactive, HT1080 IDH1KD tx inactive, ATXN viability inactive and HT1080NT lethal inactive.
Screening CCc1ccccc1NC(=O)Cn1nc2c3cc(F)ccc3n(Cc3cccc(C)c3)cc-2c1=O returned ATXN2 expr inh inactive, HepG2 viability inactive, TGFb inhibitor inactive and ATXN viability inactive.
`CCOc1ccc(S(=O)(=O)N(CC(=O)O)c2ccc(C)cc2)cc1` gave ATXN2 expr inh inactive, HepG2 viability inactive, TGFb inhibitor inactive, HT1080 IDH1KD tx inactive, ATXN viability inactive and HT1080NT lethal inactive.
Screening COc1cc(C)c(CN2CCC3(CCC(CNC(=O)c4ccnn4C)O3)CC2)cc1C (stereo not drawn) returned ATXN viability inactive.
For O=C(NCC1CCN(Cc2cccc(Cl)c2)CC1)Nc1ccc(F)c(Cl)c1 the results were ATXN2 expr inh inconclusive, HepG2 viability inactive, TGFb inhibitor 22µM and ATXN viability 22µM.
O=S1(=O)c2ccc(Br)cc2N2CCC[C@@H]2CN1Cc1ccccc1 was read as ATXN2 expr inh inactive, HepG2 viability inactive, TGFb inhibitor inconclusive, HT1080 IDH1KD tx 3.7µM, ATXN viability inconclusive and HT1080NT lethal inconclusive.
O=C(NCCCN1CCN(c2ccccc2F)CC1)c1ccc2nc(Cc3ccccc3)oc2c1 was read as HepG2 viability inactive and TGFb inhibitor inconclusive.
`CCN(CC)C(=O)[C@H]1C[C@H](CC(=O)NCCCn2ccnc2)C(=O)N2CCc3c([nH]c4cc(-c5ccco5)ccc34)[C@]12C` gave ATXN2 expr inh inactive, HepG2 viability inactive, TGFb inhibitor inactive, HT1080 IDH1KD tx inactive, ATXN viability inactive and HT1080NT lethal inactive.
Screening CCCC(=O)NC(c1ccco1)c1cc(Cl)c2cccnc2c1O (stereo not drawn) returned ATXN2 expr inh 25µM, HepG2 viability inactive, TGFb inhibitor inactive, HT1080 IDH1KD tx 10µM, ATXN viability inconclusive and HT1080NT lethal inconclusive.
For CCC(C)NCCOCCOc1ccc(Cl)c(C)c1C (stereo not drawn) the results were ATXN2 expr inh inactive, HepG2 viability inactive, TGFb inhibitor inactive, HT1080 IDH1KD tx 21µM, ATXN viability inactive and HT1080NT lethal inconclusive.
O=C(CSc1ccccc1)Nc1nc2ccccc2[nH]1 was read as ATXN2 expr inh inactive, HepG2 viability inactive, TGFb inhibitor inactive, HT1080 IDH1KD tx inconclusive, ATXN viability inactive and HT1080NT lethal 12µM.
Screening O=C(Nc1nc(-c2ccccc2)cs1)c1ccc2c(=O)n3c(nc2c1)CCCCC3 returned ATXN2 expr inh 14µM, HepG2 viability inactive, TGFb inhibitor inconclusive, HT1080 IDH1KD tx inconclusive, ATXN viability inconclusive and HT1080NT lethal inconclusive.
`CCOc1ccccc1N1CCN(C(=O)c2cc3ccccc3cc2OC)CC1` gave ATXN2 expr inh inactive, HepG2 viability inactive, TGFb inhibitor inactive, HT1080 IDH1KD tx 5.2µM, ATXN viability inconclusive and HT1080NT lethal inconclusive.
`CCCc1nn2c(=O)cc(COC(=O)c3cccc(NC(=O)c4ccc(OCC)cc4)c3)nc2s1` gave HepG2 viability inactive and TGFb inhibitor inconclusive.
`CC1(C)Cc2nc3sc4c(SCC(=O)NCc5ccco5)ncnc4c3cc2CO1` gave ATXN2 expr inh inactive, HepG2 viability inactive, TGFb inhibitor inactive, HT1080 IDH1KD tx 2.59µM, ATXN viability inconclusive and HT1080NT lethal inconclusive.
`COC(=O)COc1ccc(S(=O)(=O)Nc2ccc(C(N)=O)cc2)cc1C` gave ATXN2 expr inh inactive, HepG2 viability inactive, TGFb inhibitor 15.8µM, HT1080 IDH1KD tx inactive, ATXN viability inactive and HT1080NT lethal inactive.
Cc1ccc(S(=O)(=O)N2CCN(c3nc(-n4c(=O)[nH]c5ccccc54)nc4ccccc34)CC2)cc1 was read as HT1080 IDH1KD tx inactive and HT1080NT lethal inactive.
Screening COc1cccc(CNC(=O)CCc2c(C)c3cc4c(C)coc4c(C)c3oc2=O)c1 returned HepG2 viability inactive and TGFb inhibitor inactive.

Screening results deposited in PubChem by National Center for Advancing Translational Sciences (NCATS).
